Records with an inconclusive call do not appear. Active and inactive are the calls of the source. Calls come from the whole dose curve; as a rule, active = well fitted inhibition curve with a large enough effect; inconclusive = small, poorly fitted or top-dose-only effect; inactive = no such curve, though single readings can be large or run the other way. Where a SMILES comes first, the peptide text is derived from it.
Test: Primary qHTS for inhibitors of nuclear receptor binding SET domain protein 2 (NSD2) in an RCH-ACV wild type WT cells (2C) (AID 1645877); note: nearly all actives have a fitted effect of over 70% in size
Conditions: RCH-ACV (leukaemia line) NSD2 WT (2C) viability, CellTiter-Glo, 72 h; series mostly up to 44.9 µM; activity change, negative = cell killing: at the top concentration
% is set by controls: 0 for no effect and ±100 for the full control effect; potency is the fitted concentration of half-maximal effect.

Row | Structure (SMILES) | Potency | activity change, negative = cell killing | outcome
1 | CC(C(O)c1ccccc1)N(C)CCOC(c1ccccc1)c1ccccc1 (centres undefined) | 16.3 µM (active) | – | –
2 | OC[C@]1(O)OC[C@@H](O)[C@H](O)[C@@H]1O | – | -5.87% (inactive) | –
3 | O=C(CCCl)NCc1ccccc1 | – | 6.95% (inactive) | –
4 | CC(=O)N[C@@H](CO)C(=O)N[C@@H](CC(=O)O)C(=O)N[C@@H](CCCCN)C(=O)N1CCC[C@H]1C(=O)O (Ac-SDKP-OH) | – | – | inactive
5 | Cc1cnc(NS(=O)(=O)c2ccc(N)cc2)nc1 | – | -1.33% (inactive) | –
6 | CO/N=C(\C(=O)O)c1csc(NC(=O)CCl)n1 | – | – | inactive
7 | C#Cc1ccc(-c2ccccc2F)cc1 | – | 5.81% (inactive) | –
8 | O=C(O)Cn1cnnn1 | – | 6.53% (inactive) | –
9 | O=C(CCCl)NCCc1ccccc1 | – | 9.38% (inactive) | –
